Unmarked numbers belong to inactive results. Records with an inconclusive call do not appear. Calls of active or inactive are those of the source. The call rests on the fitted dose curve; in most records, active means well fitted inhibition curve with a large enough effect; inconclusive means small, poorly fitted or top-dose-only effect; inactive means flat fitted curve, though single readings scatter.
What follows are compounds tested against Phospholipid hydroperoxide glutathione peroxidase GPX4 (Homo sapiens) (UniProt P36969) (assay: Primary qHTS Assay for Inhibitors of Recombinant Selenoprotein Glutathione Peroxidase 4 (GPX4) (AID 1845192; further: nearly all actives have a fitted effect of over 65% in size; on activity change, negative = inhibition: on the % scale 0 is the no-effect control and ±100 the full control effect)). Conditions: recombinant GPX4, GR-coupled NADPH fluorescence, 15 min; series mostly up to 50 µM; activity change, negative = inhibition: at the top concentration.
Phospholipid hydroperoxide glutathione peroxidase GPX4 (Homo sapiens), sequence (P36969 whole entry, looked up): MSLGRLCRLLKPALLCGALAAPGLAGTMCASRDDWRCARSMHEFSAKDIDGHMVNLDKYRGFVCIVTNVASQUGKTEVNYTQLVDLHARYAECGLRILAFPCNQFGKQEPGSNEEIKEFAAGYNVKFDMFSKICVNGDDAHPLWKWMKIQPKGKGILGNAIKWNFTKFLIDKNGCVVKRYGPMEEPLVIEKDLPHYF
In short: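 GR-coupled assay: recombinant GPX4 preincubated 30 min with compound at room temperature; final 200 nM GPX4, 1 mM GSH, 0.5 mM cumene hydroperoxide, 0.5 mM NADPH, 100 nM GR, 0.01% BSA, pH 7.5 Tris. NADPH fluorescence (340/450 nm) read at 0 and 15 min.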
Potency means the concentration at half of the fitted maximal effect.

Compound | activity change, negative = inhibition | outcome | Potency
COc1cc(/C=C2\CC[C@H]3COC[C@@H](c4cc(F)c(F)c(F)c4)N3C2=O)ccc1-n1cnc(C)c1 | -9.08% |  | 
NC(N)=N/N=C/c1ccccc1Cl |  | inactive | 
CO[C@@H]1[C@H](O)CCC2(CO2)[C@H]1[C@@]1(C)O[C@@H]1CC=C(C)C (stereo not given in full) | -8.13% |  | 
O[C@@](Cc1ncc(CC2(C(F)(F)F)CC2)[nH]1)(c1ccc(-n2cccn2)cc1)C(F)(F)F | -0.287% |  | 
COc1ccc(-c2ccc3c(N4CCOCC4C)nc(N4CCOCC4C)nc3n2)cc1CO (stereo not given) |  |  | 10.1 µM (active)
CCn1c(-c2nonc2N)nc2c(C#CCO)ncc(OCCCN)c21 | -1.65% |  | 
C=C1C(=O)OC2C1CCC1(C)C(O)CC=C(C)C21 (stereo not given) | -6.9% |  | 
COC(=O)c1cc2c(C(F)(F)F)cc(-c3ccccc3)cc2n1O | -19.2% |  | 
CCCc1cc(C)n(C)c(=O)c1CN(C)C(=O)c1cc(-c2ccc(N3CCN(C(C)C)CC3)nc2)cc2c1cnn2C(C)C | -18.9% |  | 
Cc1ccc(F)cc1S(=O)(=O)N[C@@H]1CCN(Cc2ccc(OC(C)C)cc2)C1 | 8.33% |  | 
CC12CCC3C1C(c1c(cc(O)c(C(=O)c4ccccc4)c1O)O2)C3(C)C (stereo not given) | -5.83% [at 27.8 µM] |  | 
Cc1ccc(C)c(NS(=O)(=O)c2cc(C(=O)Nc3ccccc3-c3ccccc3)ccc2C)c1 | -11.7% |  | 
COC(=O)C[C@H]1C(C)(C)[C@H](OC(=O)c2ccccc2)C2CC3=C4CC(=O)O[C@@H](c5ccoc5)[C@]4(C)CCC3[C@@]1(C)C2=O (stereo not given in full) | -2.23% [at 27.8 µM] |  | 
C=C(C)C(=O)O[C@H]1C[C@@](C)(O)C2(O)CCC(C)(/C=C3/OC(=O)C(COC)=C31)O2 (stereo not given in full) | -9.7% [at 27.8 µM] |  | 
Cn1c(=O)c(F)c(Nc2ccc(I)cc2F)c2c(=O)n(CC(O)CO)cnc21 (stereo not given) | -1.3% |  | 
Cc1cccc(CC(=O)N2CCc3c2ccc(-c2cn(C)c4ncnc(N)c24)c3F)n1 | -17.1% |  | 
CC(=O)N1CCN(CCOc2ccc(C3CCN(C4=Nn5c(nnc5C(F)(F)F)CC4)CC3)cc2)CC1 | 11.4% |  | 
O=C(Nc1nc2cc(C(F)(F)F)cc(NC3CC3)n2n1)c1cccnc1 | 0.575% |  | 
Clc1ccc(Nc2nc3ccccc3c3nc(C4CCCCC4)[nH]c23)cc1Cl | -13.1% |  | 
COc1cc(C(C)=O)c(OC)c2c1OC(C)(C)C=C2 | -1.66% |  | 
C1=Cc2ccccc2C(=C2CCN(CCCCc3nn[nH]n3)CC2)c2ccccc21 | 0.417% |  | 
Cc1ccc(-c2ncc[nH]2)cc1NC(=O)c1ccc(OCc2ccccn2)cc1 | 3.1% |  | 
CC(C)=CCCC1(C)C2CCC1(C)C(O)C2 (stereo not given) | -13% |  | 
Cn1nc(-c2ccc(C(F)(F)F)cc2)nc2c(=O)n(C)c(=O)nc1-2 |  |  | 22.7 µM (active)
NCC(CNc1nc(Nc2cccc(NC(=O)N3CCCC3)c2)ncc1I)C(=O)c1cccs1 (stereo not given) | 2.1% |  | 
C[C@H]1CC[C@@]2(OC1)O[C@H]1CC3[C@@H]4CC[C@@H]5C[C@@H](O[C@@H]6O[C@H](CO)[C@@H](O[C@@H]7O[C@H](CO[C@@H]8OC[C@@H](O)[C@H](O)[C@H]8O)[C@@H](O[C@@H]8O[C@H](CO)[C@H](O)[C@H](O)[C@H]8O)[C@H](O)[C@H]7O)[C@H](O)[C@H]6O)CC[C@]5(C)C4CC[C@]3(C)[C@H]1[C@@H]2C (stereo not given in full) | 3.66% [at 15.3 µM] |  | 

What follows are compounds tested against Luciferin 4-monooxygenase (Photinus pyralis) (UniProt P08659) (assay: Primary firefly luciferase (FLuc) qHTS assay for identification of artifact compounds. (AID 1845220; further: nearly all actives have a fitted effect of over 60% in size;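 on activity change, negative = inhibition: plate controls were DMSO vehicle for no effect and no enzyme for full effect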)). Conditions: purified firefly luciferase, luminescence, 5 min; series mostly up to 54.1 µM; activity change, negative = inhibition: at the top concentration.
In short: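 D-luciferin and ATP (10 uM each, final) in Tris acetate buffer pH 7.6 were incubated with compounds for 15 min at room temperature. The reaction was started with 10 nM Photinus pyralis luciferase and luminescence read after 5 min. Percent inhibition was fitted to a 4-parameter Hill equation.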

Compound | outcome | activity change, negative = inhibition | Potency
COc1ccc(S(=O)(=O)Nc2c(C)cc(C)cc2C)cc1 | inactive |  | 
CC1=C(C(=O)Nc2cc(Cl)ccc2Cl)C(c2ccco2)C2=C(CCCC2=O)N1 (stereo not given) |  | 0.845% | 
CC(=O)O[C@H]1C[C@@](O)(C(C)C)[C@@H]2[C@@H](OC(=O)c3ccc(O)cc3)CC(C)=CC[C@@]12C |  | 2.91% [at 25.7 µM] | 
CCCCc1c(-c2ccc(OC)cc2)[nH]c2nccnc12 |  | -8.07% | 
CC(C)S(=O)(=O)Nc1ccc(F)c(C(=O)c2c[nH]c3ncc(-c4cccnc4)cc23)c1F | inactive |  | 
O=C(N[C@@H]1CCCc2c1cnn2-c1ccc(F)cc1F)c1ccccn1 |  | -0.413% | 
Cn1ncc(Cl)c1-c1cc(C(=O)N[C@H](CN)Cc2cccc(F)c2)sc1Cl | inactive |  | 
O=C(NCCCn1ccnc1)c1cc(-c2ccco2)on1 |  | -3.2% | 
CC1(C)CC[C@]23CO[C@@]4(CCC5[C@@]6(C)CC[C@H](O[C@@H]7OC[C@H](O[C@@H]8O[C@H](CO)[C@@H](O)[C@H](O)[C@H]8O[C@@H]8OC[C@@H](O)[C@H](O)[C@H]8O)[C@H](O)[C@H]7O)[C@@](C)(CO)C6CC[C@@]5(C)[C@]4(C)CC2=O)[C@@H]3C1 (stereo not given in full) | inactive [at 11.6 µM] |  | 
C=C1CC2OC(=O)C(COC)C2C(OC(=O)/C(C)=C\C)CC2(C)OC1=CC2=O (stereo not given) | inactive |  | 
CN(C)C(=O)NC1(c2ccccc2)CCN(CCC[C@]2(c3ccc(Cl)c(Cl)c3)CCCN(C(=O)c3ccccc3)C2)CC1 | inactive |  | 
CCN(Cc1cc(Nc2nc(C)cn3c(-c4cn[nH]c4)cnc23)sn1)C(C)(C)CO |  | -3.14% | 
O=S(=O)(NCc1ccccn1)c1ccc(Br)c2ccccc12 |  | 1.11% | 
COc1cc(/C=C2\CC[C@H]3COC[C@@H](c4cc(F)c(F)c(F)c4)N3C2=O)ccc1-n1cnc(C)c1 |  | 0.476% | 
NC(N)=N/N=C/c1ccccc1Cl |  | 1.13% | 
CO[C@@H]1[C@H](O)CCC2(CO2)[C@H]1[C@@]1(C)O[C@@H]1CC=C(C)C (stereo not given in full) | inactive |  | 
O[C@@](Cc1ncc(CC2(C(F)(F)F)CC2)[nH]1)(c1ccc(-n2cccn2)cc1)C(F)(F)F |  | 2.19% | 
COc1ccc(-c2ccc3c(N4CCOCC4C)nc(N4CCOCC4C)nc3n2)cc1CO (stereo not given) | inactive |  | 
CCn1c(-c2nonc2N)nc2c(C#CCO)ncc(OCCCN)c21 | inactive |  | 
C=C1C(=O)OC2C1CCC1(C)C(O)CC=C(C)C21 (stereo not given) |  | 2.81% | 

Compound | outcome | activity change, negative = inhibition | Potency
COC(=O)c1cc2c(C(F)(F)F)cc(-c3ccccc3)cc2n1O |  | 4.33% | 
CCCc1cc(C)n(C)c(=O)c1CN(C)C(=O)c1cc(-c2ccc(N3CCN(C(C)C)CC3)nc2)cc2c1cnn2C(C)C |  | -1.37% | 
Cc1ccc(F)cc1S(=O)(=O)N[C@@H]1CCN(Cc2ccc(OC(C)C)cc2)C1 |  | -0.203% | 
CC12CCC3C1C(c1c(cc(O)c(C(=O)c4ccccc4)c1O)O2)C3(C)C (stereo not given) |  | 1.08% | 
Cc1ccc(C)c(NS(=O)(=O)c2cc(C(=O)Nc3ccccc3-c3ccccc3)ccc2C)c1 |  | 4.82% | 
COC(=O)C[C@H]1C(C)(C)[C@H](OC(=O)c2ccccc2)C2CC3=C4CC(=O)O[C@@H](c5ccoc5)[C@]4(C)CCC3[C@@]1(C)C2=O (stereo not given in full) |  | -2.91% [at 25.7 µM] | 
C=C(C)C(=O)O[C@H]1C[C@@](C)(O)C2(O)CCC(C)(/C=C3/OC(=O)C(COC)=C31)O2 (stereo not given in full) |  | 3.23% | 
Cn1c(=O)c(F)c(Nc2ccc(I)cc2F)c2c(=O)n(CC(O)CO)cnc21 (stereo not given) |  | -5.09% | 
Cc1cccc(CC(=O)N2CCc3c2ccc(-c2cn(C)c4ncnc(N)c24)c3F)n1 | inactive |  | 
CC(=O)N1CCN(CCOc2ccc(C3CCN(C4=Nn5c(nnc5C(F)(F)F)CC4)CC3)cc2)CC1 | inactive |  | 
O=C(Nc1nc2cc(C(F)(F)F)cc(NC3CC3)n2n1)c1cccnc1 |  | 2.83% | 
Clc1ccc(Nc2nc3ccccc3c3nc(C4CCCCC4)[nH]c23)cc1Cl |  | -5.55% | 
COc1cc(C(C)=O)c(OC)c2c1OC(C)(C)C=C2 |  | -5.84% | 
C1=Cc2ccccc2C(=C2CCN(CCCCc3nn[nH]n3)CC2)c2ccccc21 |  | 3.35% | 
Cc1ccc(-c2ncc[nH]2)cc1NC(=O)c1ccc(OCc2ccccn2)cc1 |  | -2.86% | 
CC(C)=CCCC1(C)C2CCC1(C)C(O)C2 (stereo not given) |  | 0.47% | 
Cn1nc(-c2ccc(C(F)(F)F)cc2)nc2c(=O)n(C)c(=O)nc1-2 |  |  | 6.01 µM (active)
NCC(CNc1nc(Nc2cccc(NC(=O)N3CCCC3)c2)ncc1I)C(=O)c1cccs1 (stereo not given) | inactive |  | 
C[C@H]1CC[C@@]2(OC1)O[C@H]1CC3[C@@H]4CC[C@@H]5C[C@@H](O[C@@H]6O[C@H](CO)[C@@H](O[C@@H]7O[C@H](CO[C@@H]8OC[C@@H](O)[C@H](O)[C@H]8O)[C@@H](O[C@@H]8O[C@H](CO)[C@H](O)[C@H](O)[C@H]8O)[C@H](O)[C@H]7O)[C@H](O)[C@H]6O)CC[C@]5(C)C4CC[C@]3(C)[C@H]1[C@@H]2C (stereo not given in full) |  | 2.09% [at 11.6 µM] | 

— PubChem BioAssay (NCATS)
